The text below walks through data of PubChem BioAssay (EPA / NIEHS).

Results filed as inconclusive are left out. Calls of active or inactive are those of the source. How the source made its calls: active means hit-call score of the fitted dose curve at least 0.9, where 1 is the maximum; inconclusive means response in the unintended direction; inactive means score below 0.9.

Chain of human Beta-secretase (BACE), BACE1 (gene 23621) (P56817 whole entry, looked up): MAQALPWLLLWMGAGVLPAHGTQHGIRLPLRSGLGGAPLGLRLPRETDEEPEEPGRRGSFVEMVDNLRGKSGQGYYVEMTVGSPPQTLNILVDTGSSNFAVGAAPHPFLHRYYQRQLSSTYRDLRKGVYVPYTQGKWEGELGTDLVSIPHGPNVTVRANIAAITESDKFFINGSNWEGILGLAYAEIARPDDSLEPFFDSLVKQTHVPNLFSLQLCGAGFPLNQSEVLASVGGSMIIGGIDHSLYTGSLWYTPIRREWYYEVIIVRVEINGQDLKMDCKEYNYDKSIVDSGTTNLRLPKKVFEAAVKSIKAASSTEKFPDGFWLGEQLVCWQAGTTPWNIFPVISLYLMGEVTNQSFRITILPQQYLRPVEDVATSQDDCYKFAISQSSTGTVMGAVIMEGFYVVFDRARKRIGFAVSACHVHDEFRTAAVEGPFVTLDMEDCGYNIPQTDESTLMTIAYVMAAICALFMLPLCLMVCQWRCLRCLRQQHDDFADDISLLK
Chain of human Dual Specificity Protein Phosphatase 3 (DUSP3), DUSP3 (gene 1845) (P51452 whole entry, looked up): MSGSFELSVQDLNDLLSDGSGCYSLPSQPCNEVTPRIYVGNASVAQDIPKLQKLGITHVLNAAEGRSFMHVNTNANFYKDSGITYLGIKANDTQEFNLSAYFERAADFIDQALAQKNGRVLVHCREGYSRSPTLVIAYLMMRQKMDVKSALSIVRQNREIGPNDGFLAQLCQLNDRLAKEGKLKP

One test has as its target Cytochrome P450 2C19 (Homo sapiens) (UniProt P33261). Put plainly: NVS_ADME_hCYP2C19: NovaScreen (NVS) CYP450-related Enzyme Activity (ADME) Assay for human CYP2C19 (AID 2283113).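 On AC50: potency for inhibition seen as loss of fluorescent signal.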 In outline: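 Compounds first screened in duplicate at 10 uM, then confirmed in concentration series. Insect-cell-expressed human CYP2C19 turned over a fluorogenic substrate, and fluorescence was read after 1 h. Inhibition taken as signal loss relative to acetonitrile.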
Regarding `c1ccc2sc(SN(C3CCCCC3)C3CCCCC3)nc2c1`, the result was inactive.
A word on the AC50: it is the concentration at which the activity in the assay is half-maximal. With `CC(=O)O[C@]1(C(C)=O)CC[C@H]2[C@@H]3C[C@H](C)C4=CC(=O)CC[C@]4(C)[C@H]3CC[C@@]21C`, the AC50 was 2.5 µM (active).
With `O=P(c1ccccc1)(c1ccccc1)c1ccccc1`, the half-maximal activity concentration (AC50) is 0.0121 µM (active).
As to `Nc1ccc(F)c([N+](=O)[O-])c1`, the half-maximal activity concentration (AC50) is 0.0662 µM (active).
Regarding `O=C1OC2(c3cc(Br)c(O)c(Br)c3Oc3c2cc(Br)c(O)c3Br)c2c(Cl)c(Cl)c(Cl)c(Cl)c21`, the AC50 is 0.196 µM (active).
For `CCn1c2ccccc2c2cc(N)ccc21`, the AC50 was 2.03 µM (active).

The target of another test is human Caspase 5 (CASP5), CASP5 (gene 838) (UniProt P51878). Put plainly: NVS_ENZ_hCASP5: NovaScreen (NVS) Enzymatic Assay for human Caspase 5 (CASP5) (AID 2283137). In outline: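 Cell-free protease assay with bacterially expressed CASP5 and a fluorescent substrate, measured at 2 h. Values fitted relative to DMSO as baseline, from concentration-response series topping at 50 uM.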
Chain of human Caspase 5 (CASP5), CASP5 (gene 838) (P51878 whole entry, looked up): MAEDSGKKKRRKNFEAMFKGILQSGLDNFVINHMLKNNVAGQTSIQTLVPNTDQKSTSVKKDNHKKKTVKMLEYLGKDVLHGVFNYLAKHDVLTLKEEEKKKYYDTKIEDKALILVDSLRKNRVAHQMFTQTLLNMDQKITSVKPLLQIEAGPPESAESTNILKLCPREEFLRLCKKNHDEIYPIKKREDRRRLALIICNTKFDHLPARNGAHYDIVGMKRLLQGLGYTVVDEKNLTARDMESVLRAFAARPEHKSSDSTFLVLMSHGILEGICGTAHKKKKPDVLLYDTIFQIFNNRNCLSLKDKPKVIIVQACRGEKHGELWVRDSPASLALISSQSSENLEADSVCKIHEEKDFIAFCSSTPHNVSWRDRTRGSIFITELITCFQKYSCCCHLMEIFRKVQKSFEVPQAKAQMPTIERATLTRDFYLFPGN
For the compound `Nc1cc(N)cc(C(=O)O)c1`, the AC50 was 19.9 µM (active).
Same read-out and setting: as for `CCCCC/C=C/C=C/C=O`, the figure is 0.627 µM (active).
Still for that read-out and setting: as for `O=C1OC2(c3cc(Br)c(O)c(Br)c3Oc3c2cc(Br)c(O)c3Br)c2c(Cl)c(Cl)c(Cl)c(Cl)c21`, the figure is 0.552 µM (active).

Another test addresses human Beta-secretase (BACE), BACE1 (gene 23621) (UniProt P56817). Put plainly: NVS_ENZ_hBACE: NovaScreen (NVS) Enzymatic Assay for human Beta-secretase (BACE) (AID 2283140).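 Further: hits are inhibitors that reduce fluorescent substrate signal versus DMSO.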 In outline:
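Recombinant BACE1 (SF9 extract) incubated with compound and fluorescent substrate, 1 h. Plates carried positive and DMSO negative controls. Initial single dose 25 uM, duplicate; confirmation by concentration series.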
For the compound `N#Cc1ccccc1`, the compound was called inactive.
`Cc1ccc(Nc2ccc(O)c3c2C(=O)c2ccccc2C3=O)cc1`: the half-maximal activity concentration (AC50) was 6.25 µM (active).
Turning to `COC(=O)c1ccc(C)cc1`, the call was inactive.
Regarding `CCCCC/C=C/C=C/C=O`, the AC50 is 25 µM (active).
Still for that read-out and setting: as for `O=C=NC1CCC(CC2CCC(N=C=O)CC2)CC1` (stereo unspecified), the figure is 8.32 µM (active).

The target of another test is human Dual Specificity Protein Phosphatase 3 (DUSP3), DUSP3 (gene 1845) (UniProt P51452). The test can be described thus: NVS_ENZ_hDUSP3: NovaScreen (NVS) Enzymatic Assay for human Dual Specificity Protein Phosphatase 3 (DUSP3) (AID 2283152).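 Further: phosphatase activity of recombinant human DUSP3 on a fluorogenic substrate without cells.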 Summed up:
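Cell-free assay with recombinant human DUSP3 and fluorogenic substrate, read by fluorescence intensity. Primary screen ran duplicate at 25 uM; actives followed up in concentration series; loss of signal versus DMSO scored.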
As for `CCCCC/C=C/C=C/C=O`, the AC50 is 9.31 µM (active).
In the case of `S=C(S)NCCNC(=S)S`, the AC50 was 0.161 µM (active).
For `O=C1OC2(c3cc(Br)c(O)c(Br)c3Oc3c2cc(Br)c(O)c3Br)c2c(Cl)c(Cl)c(Cl)c(Cl)c21`, the AC50 was 6.67 µM (active).

The target in another test is human Ephrin type-A Receptor 1 (EphA1), EPHA1 (gene 2041) (UniProt P21709). The test can be described thus: NVS_ENZ_hEphA1: NovaScreen (NVS) Enzymatic Assay for human Ephrin type-A Receptor 1 (EphA1) (AID 2283158).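 Further: activity is signal loss versus DMSO meaning EphA1 kinase inhibition.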 Summed up: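 Fluorescent substrate conversion, resolved by mobility-shift separation, measured 1 hour post-dosing using recombinant enzyme; signal loss relative to DMSO baseline. Single-concentration duplicates at 25 uM preceded singleton concentration series topping at 50 uM.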
Chain of human Ephrin type-A Receptor 1 (EphA1), EPHA1 (gene 2041) (P21709 whole entry, looked up): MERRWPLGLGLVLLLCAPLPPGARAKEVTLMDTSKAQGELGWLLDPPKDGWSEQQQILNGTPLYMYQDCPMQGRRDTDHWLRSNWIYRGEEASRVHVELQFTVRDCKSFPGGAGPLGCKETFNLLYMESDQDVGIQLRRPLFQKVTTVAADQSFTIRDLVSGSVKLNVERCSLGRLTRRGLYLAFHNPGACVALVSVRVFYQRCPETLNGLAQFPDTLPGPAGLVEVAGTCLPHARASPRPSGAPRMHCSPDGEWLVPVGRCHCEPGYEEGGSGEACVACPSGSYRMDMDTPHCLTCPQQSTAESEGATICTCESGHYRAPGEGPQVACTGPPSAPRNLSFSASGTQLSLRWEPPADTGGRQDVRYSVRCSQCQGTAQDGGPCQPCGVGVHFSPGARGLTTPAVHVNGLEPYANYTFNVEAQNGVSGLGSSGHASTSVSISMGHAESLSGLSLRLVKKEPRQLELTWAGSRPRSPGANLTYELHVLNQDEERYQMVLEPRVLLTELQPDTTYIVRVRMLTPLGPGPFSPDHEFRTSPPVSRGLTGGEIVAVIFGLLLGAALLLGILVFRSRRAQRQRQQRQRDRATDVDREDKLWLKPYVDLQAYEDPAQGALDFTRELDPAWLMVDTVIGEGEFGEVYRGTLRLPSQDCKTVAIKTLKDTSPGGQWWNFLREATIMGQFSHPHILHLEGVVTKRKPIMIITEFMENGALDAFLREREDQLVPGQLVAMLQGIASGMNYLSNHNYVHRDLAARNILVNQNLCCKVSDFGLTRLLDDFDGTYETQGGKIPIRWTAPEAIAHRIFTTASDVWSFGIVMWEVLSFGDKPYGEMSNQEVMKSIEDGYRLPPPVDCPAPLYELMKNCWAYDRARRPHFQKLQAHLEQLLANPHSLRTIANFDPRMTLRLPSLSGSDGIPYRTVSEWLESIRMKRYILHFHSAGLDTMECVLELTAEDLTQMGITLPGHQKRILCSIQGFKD
On to `CC1(C)[C@H]2CC[C@]1(C)[C@H](O)C2`, for which the call was inactive.
Regarding `COC(=O)OC`, the compound was classed as inactive.
On the same count and under the same terms, as for `CC(CCO)CCCC(C)(C)O` (stereo unspecified), the entry is “inactive”.
Turning to `CC(C)[C@H]1CC[C@@H](C)CC1=O`, the compound was classed as inactive.
Same read-out and setting: as for `OC1C(O)C(O)C(O)C(O)C1O` (stereo unspecified), the entry is “inactive”; as for `C#C[C@]1(O)CC[C@H]2[C@@H]3CCC4=Cc5oncc5C[C@]4(C)[C@H]3CC[C@@]21C`, “inactive”; as for `CC(C)[C@@H]1CC[C@@H](C)CC1=O`, “inactive”.
On the same count and under the same terms, as for `OCC(CO)(CO)COCC(CO)(CO)CO`, the entry is “inactive”; as for `CC1COc2ccccc2N1C(=O)C(Cl)Cl` (stereo unspecified), “inactive”.
Take `CC(C)Oc1ccccc1O`: the call was inactive.
Take `CCCCO`: the compound was called inactive.
Same read-out and setting: the value for `CCO[Si](CCCS)(OCC)OCC` was “inactive”.
In the case of `CC(=O)OCc1ccc2c(c1)OCO2`, the AC50 is 8.23 µM (active).
`CCCCC/C=C/C=C/C=O`: the compound was called inactive.
Take `CC1CCC2CC1C2(C)C` (stereo unspecified): the AC50 is 21.3 µM (active).
Regarding `COc1cc2ncnc(Nc3cccc(Cl)c3)c2cc1OC`, the result was inactive.
For the compound `CCn1c2ccccc2c2cc(N)ccc21`, the concentration at half-maximal activity (AC50) is 19.3 µM (active).
For `O=[N+]([O-])c1cc(C(F)(F)F)ccc1Cl`, the compound was called inactive.
The same measure, in the same setting: the value for `Cc1ccc2ccccc2n1` was “inactive”.
